# Data: PubChem BioAssay (NCI)
# This is part of a sample that, as a whole, favours compounds with a hit. Of some 79,000 tested, about 15% had one in any assay. Values without a mark were called inactive. Activity calls are given as the source filed them. Cut-off read from the data, not from the text of the source: active = growth inhibition above about 70%; inactive = the rest.
# Legend:
# [1] = NCI Yeast Anticancer Drug Screen. Data for the rad50 strain (AID 155);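 note: 0% = growth of vehicle-only cultures of the same strain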; conditions: S. cerevisiae rad50 strain growth inhibition, stronger effect = higher value
# In short: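 Yeast carrying a defined DNA repair defect were exposed to test compounds, and growth was compared with vehicle-treated controls to give percent inhibition.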
# [2] = NCI Yeast Anticancer Drug Screen. Data for the mec2-1 strain (AID 157); conditions: S. cerevisiae mec2-1 strain, stronger effect = higher value
# In short: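 Yeast mec2-1 mutant treated with compound. Readout: growth inhibition vs vehicle controls.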
# [3] = NCI Yeast Anticancer Drug Screen. Data for the sgs1 mgt1 strain (AID 161);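 note: 0% = growth of cultures given vehicle only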; conditions: S. cerevisiae sgs1 mgt1 strain, stronger effect = higher value
# In short: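 Mutant yeast exposed to compound; growth scored against vehicle-only wells.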
# [4] = NCI Yeast Anticancer Drug Screen. Data for the cln2 rad14 strain (AID 165);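 note: 0% = growth equal to vehicle treated cultures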; conditions: S. cerevisiae cln2 rad14 strain, stronger effect = higher value
# In short: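 cln2 rad14 yeast strain; compound exposure; growth inhibition read vs vehicle controls.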
# [5] = NCI Yeast Anticancer Drug Screen. Data for the bub3 strain (AID 167); conditions: S. cerevisiae bub3 mutant strain, stronger effect = higher value
# In short: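 Compounds were applied to a genetically altered yeast strain carrying a cell-cycle control defect. Growth inhibition was scored against vehicle-treated controls.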
# [6] = NCI Yeast Anticancer Drug Screen. Data for the mlh1 rad18 strain (AID 175); conditions: S. cerevisiae mlh1 rad18 strain growth inhibition, stronger effect = higher value
# In short: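 Yeast w/ defined DNA-repair lesions; compound exposure; growth vs vehicle controls → % inhibition.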
# [7] = at 5.0 µM (retest, dose inferred, filed as 0.5)
# [8] = at 50.0 µM (retest, dose inferred, filed as 5.0)
Compound,"growth inhibition [1, 7]","growth inhibition [1, 8]",growth inhibition ([1]; at 50.0 µM),"growth inhibition [2, 7]","growth inhibition [2, 8]",growth inhibition ([2]; at 50.0 µM),"growth inhibition [3, 7]","growth inhibition [3, 8]",growth inhibition ([3]; at 50.0 µM),"growth inhibition [4, 7]","growth inhibition [4, 8]",growth inhibition ([4]; at 50.0 µM),"growth inhibition [5, 7]","growth inhibition [5, 8]",growth inhibition ([5]; at 50.0 µM),"growth inhibition [6, 7]","growth inhibition [6, 8]",growth inhibition ([6]; at 50.0 µM)
CCCCNc1ccc(C(=O)OC2CCN(C)CC2)c(Cl)c1,99% (active),96% (active),97% (active),99% (active),97% (active),94.5% (active),99% (active),98% (active),95.9% (active),98% (active),96% (active),84% (active),99% (active),97% (active),96.3% (active),99% (active),96% (active),92.8% (active)
CC1=NC(=Cc2cccc(Cl)c2)C(=O)N1n1c(-c2ccccc2)nc2ccccc2c1=O,18%,73% (active),68.5%,21%,77% (active),69.9%,11%,71% (active),79.4% (active),16%,84% (active),78% (active),-9%,86% (active),74.7% (active),11%,81% (active),81.7% (active)
O=S(=O)(Nc1ccc2ccc3cccc4ccc1c2c34)c1ccccc1,7%,25%,57.6%,3%,12%,34.9%,6%,45%,62.2%,-8%,-7%,17.6%,-4%,19%,56.9%,6%,55%,71.2% (active)
CC(C)NC(=O)CN1C(=O)NC(C)(c2ccccc2)C1=O (stereo not given),-4%,-1%,75.5% (active),6%,8%,67%,-4%,11%,53.5%,2%,-3%,90.8% (active),-3%,1%,79.2% (active),11%,13%,70.3% (active)
Cc1ccc(S(=O)(=O)N/N=C/Cc2ccccc2)cc1,2%,96% (active),87.5% (active),-13%,98% (active),7%,3%,98% (active),79.8% (active),-3%,95% (active),11.6%,-5%,97% (active),12.1%,28%,98% (active),85.3% (active)
N#CNc1nc(N)c(-c2ccc(Cl)cc2)c(C(=O)Nc2ccc(Cl)c(Cl)c2)n1,-1%,1%,-5.15%,-3%,-2%,14%,-2%,4%,-8%,-4%,1%,-6.6%,-2%,1%,4.2%,-1%,-2%,-22.4%
COc1ccc2c(c1)CC[C@@H]1[C@@H]2CC[C@]2(C)/C(=N/OCCN3CCCC3)CC[C@@H]12,95% (active),99% (active),89.5% (active),38%,99% (active),91.8% (active),24%,96% (active),92.1% (active),46%,98% (active),89.7% (active),49%,97% (active),91.1% (active),39%,99% (active),91.1% (active)
O=Cc1ccc([N+](=O)[O-])o1,36%,98% (active),99.6% (active),7%,99% (active),99.4% (active),13%,99% (active),99.6% (active),-1%,85% (active),98.6% (active),-3%,57%,99.8% (active),20%,99% (active),99.5% (active)
COc1ccccc1NC(c1ccccc1)c1ccc2cccnc2c1O (stereo not given),2%,50%,81.2% (active),3%,60%,49.2%,7%,45%,73.2% (active),-7%,-1%,15.2%,-5%,18%,2.9%,-23%,44%,75% (active)
[O-][n+]1c(-c2ccccc2)c(Cl)c(-c2ccccc2)n1O,4%,75% (active),86.3% (active),0%,94% (active),97% (active),4%,92% (active),97.6% (active),0%,53%,92.7% (active),8%,96% (active),97.8% (active),4%,95% (active),97.5% (active)
